CYP2C9 inh: human CYP2C9 inhibition; CYP2C9 Supersomes, luciferin-H conversion, luminescence; AID 777; P11712; inhibition, % at 5 µM; 96,000 compounds, 20% hits;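 active means blocking of liver enzyme CYP2C9 beyond about 50% at 5 µM, limit read from the data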
Target sequence (P11712 whole entry, looked up): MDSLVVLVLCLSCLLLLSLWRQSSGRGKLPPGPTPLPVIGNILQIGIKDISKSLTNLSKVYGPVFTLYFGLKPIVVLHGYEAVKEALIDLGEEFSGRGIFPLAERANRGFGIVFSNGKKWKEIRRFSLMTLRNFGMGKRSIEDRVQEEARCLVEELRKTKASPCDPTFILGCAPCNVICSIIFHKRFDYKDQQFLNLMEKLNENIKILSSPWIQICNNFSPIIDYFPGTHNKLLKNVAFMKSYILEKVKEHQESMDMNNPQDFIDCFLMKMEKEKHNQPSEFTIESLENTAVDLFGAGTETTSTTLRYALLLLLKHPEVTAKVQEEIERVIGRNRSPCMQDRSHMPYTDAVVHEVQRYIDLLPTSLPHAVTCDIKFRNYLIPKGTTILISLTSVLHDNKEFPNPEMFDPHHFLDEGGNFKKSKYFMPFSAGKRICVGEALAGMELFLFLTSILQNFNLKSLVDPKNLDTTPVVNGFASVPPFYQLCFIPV
CYP2C9 activ: increases human cytochrome P450 2C9 activity | activation factor at 5 µM | recombinant CYP2C9, luciferin-H conversion, luminescence; stronger effect = higher value; factor 1 = untreated enzyme, 0 = blocked | AID 1024 | 96,000 compounds, 1.4% hits;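 active means activation factor of 2 or more for CYP2C9 at a 5 µM dose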;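 further: 0 = sulfaphenazole-blocked wells and 1 = vehicle-only wells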
Cav32 inh: human Cav3.2 channel inhibition, primary screen | 100,000 compounds, 4% hits | B-score at 10 µM | Cav3.2-expressing cells, Fluo-4 calcium fluorescence FDSS; stronger effect = lower value;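 active means single-dose well whose peak fluorescence ratio is a statistical outlier from its plate by either plate-standardised score or position-corrected B-score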
Pyk2 oligo antag: blocks oligomerization of human Pyk2 in cells; Q14289; Q293 cells, Pyk2 FERM NanoBiT luminescence; stronger effect = lower value; z-score (the deposit names both 25 µM and 10 µM); 99,000 compounds, 0.83% hits; AID 1347419;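 active means Z-score of -3 or lower, scaled per plate to the spread of control and sample wells; inactive means z-score above -3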;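 further: negative z-score means lost luminescence so less FERM oligomerization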
CYP2C19 inhib: blocks human cytochrome P450 2C19 | AID 778 | 96,000 compounds, 21% hits | CYP2C19 Supersomes, luciferin-H EGE luminescence, 30 min | inhibition, % at 5 µM;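 active means CYP2C19 inhibition above a set limit at 5 µM in the primary screen, cut at about 50% in these data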;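 further: plate controls were negative control wells for no effect and 2.5 mM tranylcypromine positive control for full effect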
CYP2C19 act: increases human CYP2C19 enzyme activity; P33261; recombinant CYP2C19, luciferin-H EGE luminescence; stronger effect = higher value; 0 = fully inhibited enzyme, 1 = untreated enzyme; activation factor at 5 µM; 96,000 tested, under 10 active; AID 1025;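 active means activation factor of at least 2 at 5 µM in the primary screen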;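 further: 0 = wells with 2.5 mM tranylcypromine and 1 = vehicle-only wells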
An asterisk follows results filed as active; / = no result shown. In the library only some 27% were active in any assay of this set; here they are far more common.

SMILES	CYP2C9 inh	CYP2C9 activ	Cav32 inh	Pyk2 oligo antag	CYP2C19 inhib	CYP2C19 act
O=C1C2=C(Nc3ccccc3SC2c2ccco2)c2ccccc21 (stereo not drawn)	78*	0.2	-5.1*	-0.54	19	0.8
COc1ccc(CCNC(=O)Cn2c(=O)n(Cc3ccco3)c(=O)c3ccc(Cl)cc32)cc1OC	42	0.6	-0.17	0.26	35	0.6
O=C(CCn1cnc2ccccc2c1=O)Nc1ccc2c(c1)OCCO2	53*	0.5	0.84	-0.22	53*	0.5
Cc1ccc(-c2c(C#N)c(N)nc3c2CCCC3)s1	-25	1.3	1.3	0.54	21	0.8
O=C(CSc1nc(O)c(Cc2ccccc2)c(=O)n1-c1ccccc1)N1CCOCC1	-23	1.2	0.68	-0.46	-10	1.1
CCc1nc(N2CCCCC2)c2oc3ccccc3c2n1	4	1	-1.2	-0.21	7	0.9
COc1ccc(CCNC(=O)CN2C(=O)c3ccccc3S2(=O)=O)cc1	/	/	0.34	0.35	/	/
Cc1nc(-c2ccccc2O)n(-c2ccccc2)n1	68*	0.3	0.67	1.1	53*	0.5
O=C1c2ccccc2C(=O)N1CCCC(=O)N1CCCc2ccccc21	-2	1	/	1.2	83*	0.2
Cn1c(CCN2CCCCC2)nc2cc(NS(=O)(=O)c3ccc(Cl)cc3)ccc21	0	1	1.3	-1	17	0.8
CCCCn1nc2cc(C(=O)NCc3ccc(OC(F)(F)F)cc3)ccc2c1OC	11	0.9	-0.39	/	16	0.8
CC(C)(C)c1ccc(C(=O)c2c[nH]c(C(=O)NCc3ccco3)c2)cc1	24	0.8	/	2.2	28	0.7
O=C(NCCc1ccccc1)c1cc(S(=O)(=O)N2CCOCC2)ccc1F	54*	0.5	1.2	0.19	6	0.9
CCc1cccc(NC(=O)Cn2cccc2)c1	-98	2*	0.13	-0.79	30	0.7
COc1ccc(-n2c(Cc3cccn3C)nnc2SCC(=O)Nc2cccc(OC)c2)cc1	44	0.6	-4.2*	/	25	0.7
COc1ccc(C[C@H]2CN3C(=NC[C@@H]3C)N2CCNC(=O)CCC2CCCCC2)cc1	/	/	-1.2	/	/	/
CC1CCCN(S(=O)(=O)c2ccccc2[N+](=O)[O-])C1 (stereo not drawn)	/	/	/	-0.68	/	/
CCOC(=O)N1CCN(S(=O)(=O)c2ccc(Br)s2)CC1	81*	0.2	0.69	0.35	88*	0.1
Cn1c(SCc2ccc(Br)cc2)nnc1-c1cccs1	76*	0.2	-0.74	-1.7	97*	0
Cc1cccc(NC(=O)C23CCC(C)(/C(=N/O)C2)C3(C)C)c1 (stereo not drawn)	-3	1	-0.017	0.38	30	0.7
O=C(OCC(=O)N1CCN(C(=O)c2ccco2)CC1)c1ccccc1C(=O)c1ccc(Cl)cc1	31	0.7	0.44	0.71	21	0.8
C/C(=N/Oc1nc(C)cc(C)n1)c1ccc(Cl)cc1Cl	10	0.9	0.42	0.36	6	0.9
CCOc1ccccc1NC(=O)CCSc1nc2n[nH]c(C)c2c(=N)n1-c1ccccc1Cl	77*	0.2	0.29	-1.3	71*	0.3
O=C(c1cc2ccccc2o1)N1CCN=C1SCc1cccnc1	52*	0.5	1.3	1.6	30	0.7
COc1ccc(-c2cnn3c(N)c(S(=O)(=O)c4ccccc4)cnc23)cc1	2	1	-0.59	-2	-19	1.2
CCc1ccc(/C=C2/SC(=S)N(CC(=O)Nc3nc4ccccc4s3)C2=O)cc1	53*	0.5	-0.68	0.09	15	0.9

Screening data from PubChem BioAssay.
